Test results: PubChem BioAssay AID1224858 (National Center for Advancing Translational Sciences (NCATS), 2016)
Inconclusive results are not listed. Calls of active or inactive are those of the source. The call rests on the fitted dose curve; in most records, active means well fitted inhibition curve with a large enough effect; inconclusive means small, poorly fitted or top-dose-only effect; inactive means no such curve, though single readings can be large or run the other way.

Test: Confirmation assay for measurement of the activity of small molecule inhibitors on Zika virus induced Caspase-3 activity in human astrocytes
Details: ZIKV-induced caspase-3/7 luminescence, 6 h; series mostly up to 46.1 µM; activity, negative = inhibition: at the top concentration
Source text: National Center for Advancing Translational Sciences [NCATS] Johns Hopkins University School of Medicine Florida State University Assay Overview: Increase in the Caspase-3 activity indicates an activation of apoptosis cell death pathway caused by Zika virus infection in certain types of neuronal cells including human neural progenitor cells (hNPCs), astrocytes, and astrocytoma cell line (SNB-19). This cell-based caspase-3 activity assay measures the increased caspase-3 activity in the human astrocytes after a 6-hour Zika virus infection with a luminescence readout. A decrease in the luminescence signal in this assay by small molecule treatment indicates an inhibitory effect of that small molecule on the Zika virus induced caspase-3 activity that may correlate with its effect on reduction of Zika virus caused cell death.
Assay Protocol Summary: The medium for astrocytes contains AM basal medium (ScienCell, Cat.# 1801), AGS (ScienCell, Cat.# 1801), 10% FBS, and 1% Pen/Strep. A Caspase-Glo 3/7 assay kit (catalog number G8092; Promega, Madison, WI) was used to detect caspase-3 activity induced by Zika virus infection in human cells. The reagent mixture was reconstituted as described in the protocol from the manufacturer. Polystyrene tissue culture treated and PDL coated white plates were obtained from Greiner Bio-One (Monroe, NC). Cells were seeded in 384- or 1536-well assay plates and cultured at 37 C with 5% CO2 for 16 to 20 hours. The typical cell seeding density in the 1536-well plate assay is 350 cells/well in 3 ul medium for astrocytes in tissue culture treated plates. Compounds were added to cells and incubated for one hour before addition of ZIKV solution to cells (2 FFU/cell). After incubation at 37 C with 5% CO2 for 6 hours, the reagent mixture of Caspase-Glo 3/7 assay kit was added to each well, followed by incubation at room temperature for 30 minutes. The luminescence intensity of the assay plates was measured using a ViewLux plate reader (PerkinElmer). Data were normalized by using the cell-containing wells without ZIKV as a negative control (0% induction of caspase 3/7 activity) and wells containing ZIKV infected cells (Caspase-3 activity induced) as a positive control (100% induction of caspase 3 activity). The percentage inhibitions of the increased Caspase-3 activity by small molecule inhibitors were then calculated.

| Structure (SMILES) | activity, negative = inhibition | Potency |
| --- | --- | --- |
| CCCCCCCCCCCC(=O)[O][Sn]([CH2]CCC)([CH2]CCC)[O]C(=O)CCCCCCCCCCC | -15% (inactive) |  |
| CC(C)OC(=O)CCCC=CC[C@@H]1[C@H](C=C[C@@H](O)COc2cccc(C(F)(F)F)c2)[C@H](O)C[C@@H]1O | 38.6% (inactive) |  |
| CCOCCOC(=O)/C=C/c1ccc(OC)cc1 | -28.8% (inactive) |  |
| COc1ccc(C=CC(=O)Nc2ccccc2C(=O)O)cc1OC |  | 17.3 µM (active) |
| CCN(CC)c1ccc(C(=C2C=CC(=[N+](CC)CC)C=C2)c2cc(S(=O)(=O)O)ccc2S(=O)(=O)[O-])cc1 |  | 7.74 µM (active) |
| O=C(O)c1cc([N+](=O)[O-])ccc1NCCCc1ccccc1 |  | 8.69 µM (active) |
| Cc1cc(O)c2c(c1)C(=O)c1cc(O)cc(O)c1C2=O |  | 2.75 µM (active) |
| NC(=O)c1cccc2[nH]c(-c3ccc([C@H]4CCCN4)cc3F)nc12 |  | 13.8 µM (active) |
| CC(O)=C(C#N)C(=O)Nc1ccc(C(F)(F)F)cc1 |  | 1.09 µM (active) |
| O=C(O)[C@H](CC(=O)N1C[C@@H]2CCCC[C@H]2C1)Cc1ccccc1 | 1.15% (inactive) |  |
| Nc1ccc(-c2ccc3ccccc3n2)cc1 |  | 4.35 µM (active) |
| COc1cc(NC(C)CCCN)c2ncccc2c1 (stereo not given) | 3.92% (inactive) |  |
| CC1=C(CO)C(=O)O[C@@H]([C@@H](C)[C@H]2CC[C@H]3[C@@H]4C[C@H]5O[C@]56[C@@H](O)C=CC(=O)[C@]6(C)[C@@H]4CC[C@]23C)C1 | -6.03% (inactive) |  |
| O=S(=O)(O)CCSSCCS(=O)(=O)O | 2.17% (inactive) |  |
| Cc1cccc(/C=C/c2ccccc2)n1 |  | 10.9 µM (active) |
| O=C(O)CCC(=O)c1ccc(-c2ccccc2)cc1 |  | 19.5 µM (active) |
| Cc1cccc(C#Cc2ccccc2)n1 |  | 6.15 µM (active) |
| COCCn1c2c([n+](Cc3cnccn3)c1C)C(=O)c1ccccc1C2=O |  | 5.48 µM (active) |
| CCCS(=O)c1ccc2nc(NC(=O)OC)[nH]c2c1 (stereo not given) |  | 13.8 µM (active) |
| CC[C@@]1(O)C[C@H](O[C@H]2C[C@H](N(C)C)[C@H](O[C@H]3C[C@H](O)[C@H](O[C@H]4CCC(=O)[C@H](C)O4)[C@H](C)O3)[C@H](C)O2)c2c(cc3c(c2O)C(=O)c2c(O)cccc2C3=O)[C@@H]1C(=O)OC | 10.1% (inactive) |  |

| Structure (SMILES) | activity, negative = inhibition | Potency |
| --- | --- | --- |
| COc1ccc(-c2cc(=O)c3c(O)cc(O)cc3o2)cc1O |  | 13.8 µM (active) |
| CO[C@H]1C(=O)[C@]2(C)[C@@H](OC)C[C@H]3OC[C@@]3(OC(C)=O)[C@H]2[C@H](OC(=O)c2ccccc2)[C@]2(O)C[C@H](OC(=O)[C@H](O)[C@@H](NC(=O)OC(C)(C)C)c3ccccc3)C(C)=C1C2(C)C | -4.54% (inactive) |  |
| CC(=NNC(=S)N1CCC1)c1ccccn1 | 48.5% (inactive) |  |
| O[C@@H](COc1cccc2ncccc12)CN1CCN(C2c3ccccc3[C@@H]3[C@H](c4ccccc42)C3(F)F)CC1 (stereo not given in full) | 21.8% (inactive) |  |
| COc1cccc(-c2ccc(NC(=O)C3=C(C(=O)O)CCC3)c(F)c2)c1 |  | 2.45 µM (active) |
| CC(=O)Nc1ccc([C@H](C)C(=O)Nc2ncc(C(C)C)s2)cc1 |  | 10.9 µM (active) |
| O=C(O)[C@@H](c1ccc(OCc2ccc3ccccc3n2)cc1)C1CCCC1 |  | 8.69 µM (active) |
| Cc1nc(-c2ccc(OCC(C)C)c(C#N)c2)sc1C(=O)O |  | 2.18 µM (active) |
| CN1CC(=O)N2C(Cc3c([nH]c4ccccc34)[C@H]2c2ccc3c(c2)OCO3)C1=O (stereo not given in full) | 9.65% (inactive) |  |
| O=C(Nc1ccc(OC(F)(F)F)cc1)c1sccc1NCc1ccnc2ccccc12 |  | 7.74 µM (active) |
| CC(C)c1ccc2oc3nc(N)c(C(=O)O)cc3c(=O)c2c1 |  | 1.95 µM (active) |
| O=C(O)c1ccccc1Nc1cccc(C(F)(F)F)c1 |  | 6.9 µM (active) |
| c1ccc(CCNc2nc(-c3ccccc3)cs2)cc1 |  | 10.9 µM (active) |
| CCC(C(=O)O)c1ccc(N2Cc3ccccc3C2=O)cc1 (stereo not given) |  | 6.9 µM (active) |
| CS(=O)(=O)c1ccc(-c2cn3ccccc3n2)cc1 |  | 7.74 µM (active) |
| O=S(=O)(O)c1ccc2nc(-c3ccccc3)[nH]c2c1 |  | 1.95 µM (active) |
| COc1ccnc2c1CCCCC2S(=O)c1nc2ccccc2[nH]1 (stereo not given) | 54% (inactive) |  |
| Oc1cc(O)cc(/C=C/c2ccc(O)c(O)c2)c1 |  | 6.9 µM (active) |
| COc1cc2nc(-c3ccc(N4CCN(C)CC4)cc3)nc(NCCN3CCOCC3)c2cc1OC | -9.03% (inactive) |  |
| CCCC(=O)OC[C@@H](OC(=O)CCC)[C@@H](OC(=O)CCC)[C@H](Cn1c2nc(=O)[nH]c(=O)c-2nc2cc(C)c(C)cc21)OC(=O)CCC | -26.4% (inactive) |  |
